Assay results published in the supplement of paper PMC11732987, “Enantioselective OTUD7B fragment discovery through chemoproteomics screening and high-throughput optimisation” (Communications Chemistry, 2025).

Legend:
Experiment in all cases: log2 ratio of Biotin-Ahx-Ub-VS probe labelling (fragment/DMSO); higher = less target engagement (more negative = stronger competition), active = hit call of the paper (q ≤ 0.05, log2 ratio ≤ -1)
Conditions in all cases: compound concentration: 200 uM; treatment time: 3 h
[1] = target: USP9X (UniProt Q93008)
Outline: (§1)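 HEK293T lysate (495 µg per sample, in Tris/CHAPS/IGEPAL buffer with protease inhibitors) was treated in triplicate with fragment at 200 µM or with DMSO for 3 h. It was then treated with Biotin-Ahx-Ub-VS (0.5 µM final) for 1 h. Labelled DUBs were NeutrAvidin-enriched, digested with LysC and trypsin, and run by diaPASEF LC-MS/MS. Spectronaut label-free quantities were global-median-normalised. Values are average log2 ratios fragment/DMSO by unpaired t-test, using proteins with ≥2 unique peptides.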

[2] = target: UniProt O00487
Outline: as §1

[3] = target: UniProt O00507
Outline: as §1

[4] = target: UniProt P51784
Outline: as §1

[5] = target: T1, UniProt Q5T2D3
T1 sequence (whole entry): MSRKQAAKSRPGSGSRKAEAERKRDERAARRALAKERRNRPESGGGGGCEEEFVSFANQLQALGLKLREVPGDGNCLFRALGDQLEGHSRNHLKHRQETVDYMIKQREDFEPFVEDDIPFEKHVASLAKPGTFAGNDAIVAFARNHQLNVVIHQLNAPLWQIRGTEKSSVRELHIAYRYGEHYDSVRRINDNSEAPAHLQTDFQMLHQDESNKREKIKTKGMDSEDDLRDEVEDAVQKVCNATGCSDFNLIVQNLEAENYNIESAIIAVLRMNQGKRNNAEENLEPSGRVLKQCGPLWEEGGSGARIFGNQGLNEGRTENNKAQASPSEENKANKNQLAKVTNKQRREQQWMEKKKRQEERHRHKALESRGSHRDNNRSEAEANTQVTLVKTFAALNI
Outline: as §1

[6] = target: T2, UniProt Q8TE49
T2 sequence (whole entry): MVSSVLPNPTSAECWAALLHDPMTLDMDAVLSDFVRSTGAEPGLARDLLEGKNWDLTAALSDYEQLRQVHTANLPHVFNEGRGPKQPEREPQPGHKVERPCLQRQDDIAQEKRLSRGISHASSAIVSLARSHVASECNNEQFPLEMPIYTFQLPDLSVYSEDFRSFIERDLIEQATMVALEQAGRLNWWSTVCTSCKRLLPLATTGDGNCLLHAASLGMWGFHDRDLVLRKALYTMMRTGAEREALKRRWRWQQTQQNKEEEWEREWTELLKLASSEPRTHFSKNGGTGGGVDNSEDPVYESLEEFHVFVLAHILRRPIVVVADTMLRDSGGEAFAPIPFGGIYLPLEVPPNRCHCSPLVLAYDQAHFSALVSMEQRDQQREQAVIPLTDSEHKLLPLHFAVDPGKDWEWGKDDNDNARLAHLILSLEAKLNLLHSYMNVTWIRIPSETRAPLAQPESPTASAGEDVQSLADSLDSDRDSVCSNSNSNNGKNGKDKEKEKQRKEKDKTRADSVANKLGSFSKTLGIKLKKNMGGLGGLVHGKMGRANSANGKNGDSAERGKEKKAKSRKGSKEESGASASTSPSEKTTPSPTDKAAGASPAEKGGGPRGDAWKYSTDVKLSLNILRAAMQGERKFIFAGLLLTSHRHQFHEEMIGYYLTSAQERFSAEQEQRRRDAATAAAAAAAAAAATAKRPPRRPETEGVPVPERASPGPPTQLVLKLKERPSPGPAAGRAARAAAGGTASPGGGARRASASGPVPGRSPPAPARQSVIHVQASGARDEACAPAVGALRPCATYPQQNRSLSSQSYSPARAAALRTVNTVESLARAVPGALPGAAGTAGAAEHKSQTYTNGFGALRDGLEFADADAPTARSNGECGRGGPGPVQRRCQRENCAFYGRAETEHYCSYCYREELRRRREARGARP
Outline: as §1

[7] = target: T3, UniProt Q9P2H5
T3 sequence (whole entry): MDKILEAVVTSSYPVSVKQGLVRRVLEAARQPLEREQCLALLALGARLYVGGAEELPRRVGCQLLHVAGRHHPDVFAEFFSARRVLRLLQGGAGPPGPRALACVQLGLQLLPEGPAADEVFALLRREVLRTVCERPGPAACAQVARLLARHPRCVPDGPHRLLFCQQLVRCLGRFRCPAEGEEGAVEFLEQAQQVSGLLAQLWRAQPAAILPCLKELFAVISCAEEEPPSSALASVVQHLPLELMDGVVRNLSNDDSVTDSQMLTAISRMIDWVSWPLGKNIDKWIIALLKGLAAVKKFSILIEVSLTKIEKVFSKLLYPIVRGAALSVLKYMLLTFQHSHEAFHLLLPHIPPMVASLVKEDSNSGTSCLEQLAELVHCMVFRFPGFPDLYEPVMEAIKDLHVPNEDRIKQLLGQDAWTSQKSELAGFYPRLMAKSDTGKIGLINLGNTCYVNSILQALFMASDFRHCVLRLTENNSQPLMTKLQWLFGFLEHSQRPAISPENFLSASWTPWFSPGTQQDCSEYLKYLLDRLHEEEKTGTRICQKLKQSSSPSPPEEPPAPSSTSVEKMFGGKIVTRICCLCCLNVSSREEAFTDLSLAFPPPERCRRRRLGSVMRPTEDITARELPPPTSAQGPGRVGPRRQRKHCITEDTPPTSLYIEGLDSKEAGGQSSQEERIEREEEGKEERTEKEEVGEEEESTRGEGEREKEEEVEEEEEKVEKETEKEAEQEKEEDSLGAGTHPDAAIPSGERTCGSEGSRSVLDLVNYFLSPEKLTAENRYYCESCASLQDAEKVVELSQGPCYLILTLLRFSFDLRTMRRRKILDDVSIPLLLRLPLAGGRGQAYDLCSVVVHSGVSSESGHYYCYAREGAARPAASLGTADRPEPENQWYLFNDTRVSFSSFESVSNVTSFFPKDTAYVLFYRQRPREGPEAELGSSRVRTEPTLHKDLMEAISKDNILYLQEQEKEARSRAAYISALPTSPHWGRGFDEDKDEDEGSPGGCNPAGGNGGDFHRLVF
Outline: as §1

[8] = target: T4, UniProt Q9UGI0
T4 sequence (whole entry): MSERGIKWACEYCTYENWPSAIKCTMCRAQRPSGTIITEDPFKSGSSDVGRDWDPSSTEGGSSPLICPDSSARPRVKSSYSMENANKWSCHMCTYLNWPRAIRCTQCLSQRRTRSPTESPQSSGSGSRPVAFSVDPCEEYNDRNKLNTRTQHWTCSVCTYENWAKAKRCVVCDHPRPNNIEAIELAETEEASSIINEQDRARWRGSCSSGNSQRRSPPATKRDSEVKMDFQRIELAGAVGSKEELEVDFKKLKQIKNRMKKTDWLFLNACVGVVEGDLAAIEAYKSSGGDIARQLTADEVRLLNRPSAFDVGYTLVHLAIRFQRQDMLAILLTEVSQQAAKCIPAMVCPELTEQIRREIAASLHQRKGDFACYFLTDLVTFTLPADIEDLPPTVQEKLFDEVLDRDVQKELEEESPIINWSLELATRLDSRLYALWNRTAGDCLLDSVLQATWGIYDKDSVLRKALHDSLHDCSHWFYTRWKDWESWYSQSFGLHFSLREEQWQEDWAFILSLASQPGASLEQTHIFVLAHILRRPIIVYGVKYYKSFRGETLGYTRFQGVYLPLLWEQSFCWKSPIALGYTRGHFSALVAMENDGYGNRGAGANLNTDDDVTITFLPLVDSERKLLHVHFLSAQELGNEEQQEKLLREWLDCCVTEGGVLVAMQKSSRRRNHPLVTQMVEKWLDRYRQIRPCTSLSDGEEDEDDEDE
Outline: as §1

[9] = target: T5, YOD1 (UniProt Q5VVQ6)
T5 sequence (whole entry): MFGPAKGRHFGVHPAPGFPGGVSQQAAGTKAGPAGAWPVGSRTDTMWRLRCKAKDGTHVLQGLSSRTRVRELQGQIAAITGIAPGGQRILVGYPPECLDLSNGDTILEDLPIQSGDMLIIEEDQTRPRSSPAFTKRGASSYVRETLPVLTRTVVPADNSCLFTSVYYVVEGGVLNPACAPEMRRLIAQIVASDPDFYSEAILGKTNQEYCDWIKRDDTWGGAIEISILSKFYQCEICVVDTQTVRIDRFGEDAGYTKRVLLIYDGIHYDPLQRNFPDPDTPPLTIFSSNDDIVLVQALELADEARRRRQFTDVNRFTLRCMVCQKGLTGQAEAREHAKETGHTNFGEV
Outline: as §1

Measured: log2 ratio of Biotin-Ahx-Ub-VS probe labelling

Sequence of UniProt O00487 (O00487 whole entry): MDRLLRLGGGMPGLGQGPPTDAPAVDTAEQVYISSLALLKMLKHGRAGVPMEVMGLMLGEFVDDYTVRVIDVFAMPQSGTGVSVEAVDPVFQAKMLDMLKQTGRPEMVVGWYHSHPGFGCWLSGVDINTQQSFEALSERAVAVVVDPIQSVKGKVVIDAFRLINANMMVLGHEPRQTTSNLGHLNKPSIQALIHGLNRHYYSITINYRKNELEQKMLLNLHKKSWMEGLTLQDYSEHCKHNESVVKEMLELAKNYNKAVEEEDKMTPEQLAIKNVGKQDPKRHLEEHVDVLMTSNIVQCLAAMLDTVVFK
Sequence of USP9X (Q93008 whole entry, the tested form may be a part): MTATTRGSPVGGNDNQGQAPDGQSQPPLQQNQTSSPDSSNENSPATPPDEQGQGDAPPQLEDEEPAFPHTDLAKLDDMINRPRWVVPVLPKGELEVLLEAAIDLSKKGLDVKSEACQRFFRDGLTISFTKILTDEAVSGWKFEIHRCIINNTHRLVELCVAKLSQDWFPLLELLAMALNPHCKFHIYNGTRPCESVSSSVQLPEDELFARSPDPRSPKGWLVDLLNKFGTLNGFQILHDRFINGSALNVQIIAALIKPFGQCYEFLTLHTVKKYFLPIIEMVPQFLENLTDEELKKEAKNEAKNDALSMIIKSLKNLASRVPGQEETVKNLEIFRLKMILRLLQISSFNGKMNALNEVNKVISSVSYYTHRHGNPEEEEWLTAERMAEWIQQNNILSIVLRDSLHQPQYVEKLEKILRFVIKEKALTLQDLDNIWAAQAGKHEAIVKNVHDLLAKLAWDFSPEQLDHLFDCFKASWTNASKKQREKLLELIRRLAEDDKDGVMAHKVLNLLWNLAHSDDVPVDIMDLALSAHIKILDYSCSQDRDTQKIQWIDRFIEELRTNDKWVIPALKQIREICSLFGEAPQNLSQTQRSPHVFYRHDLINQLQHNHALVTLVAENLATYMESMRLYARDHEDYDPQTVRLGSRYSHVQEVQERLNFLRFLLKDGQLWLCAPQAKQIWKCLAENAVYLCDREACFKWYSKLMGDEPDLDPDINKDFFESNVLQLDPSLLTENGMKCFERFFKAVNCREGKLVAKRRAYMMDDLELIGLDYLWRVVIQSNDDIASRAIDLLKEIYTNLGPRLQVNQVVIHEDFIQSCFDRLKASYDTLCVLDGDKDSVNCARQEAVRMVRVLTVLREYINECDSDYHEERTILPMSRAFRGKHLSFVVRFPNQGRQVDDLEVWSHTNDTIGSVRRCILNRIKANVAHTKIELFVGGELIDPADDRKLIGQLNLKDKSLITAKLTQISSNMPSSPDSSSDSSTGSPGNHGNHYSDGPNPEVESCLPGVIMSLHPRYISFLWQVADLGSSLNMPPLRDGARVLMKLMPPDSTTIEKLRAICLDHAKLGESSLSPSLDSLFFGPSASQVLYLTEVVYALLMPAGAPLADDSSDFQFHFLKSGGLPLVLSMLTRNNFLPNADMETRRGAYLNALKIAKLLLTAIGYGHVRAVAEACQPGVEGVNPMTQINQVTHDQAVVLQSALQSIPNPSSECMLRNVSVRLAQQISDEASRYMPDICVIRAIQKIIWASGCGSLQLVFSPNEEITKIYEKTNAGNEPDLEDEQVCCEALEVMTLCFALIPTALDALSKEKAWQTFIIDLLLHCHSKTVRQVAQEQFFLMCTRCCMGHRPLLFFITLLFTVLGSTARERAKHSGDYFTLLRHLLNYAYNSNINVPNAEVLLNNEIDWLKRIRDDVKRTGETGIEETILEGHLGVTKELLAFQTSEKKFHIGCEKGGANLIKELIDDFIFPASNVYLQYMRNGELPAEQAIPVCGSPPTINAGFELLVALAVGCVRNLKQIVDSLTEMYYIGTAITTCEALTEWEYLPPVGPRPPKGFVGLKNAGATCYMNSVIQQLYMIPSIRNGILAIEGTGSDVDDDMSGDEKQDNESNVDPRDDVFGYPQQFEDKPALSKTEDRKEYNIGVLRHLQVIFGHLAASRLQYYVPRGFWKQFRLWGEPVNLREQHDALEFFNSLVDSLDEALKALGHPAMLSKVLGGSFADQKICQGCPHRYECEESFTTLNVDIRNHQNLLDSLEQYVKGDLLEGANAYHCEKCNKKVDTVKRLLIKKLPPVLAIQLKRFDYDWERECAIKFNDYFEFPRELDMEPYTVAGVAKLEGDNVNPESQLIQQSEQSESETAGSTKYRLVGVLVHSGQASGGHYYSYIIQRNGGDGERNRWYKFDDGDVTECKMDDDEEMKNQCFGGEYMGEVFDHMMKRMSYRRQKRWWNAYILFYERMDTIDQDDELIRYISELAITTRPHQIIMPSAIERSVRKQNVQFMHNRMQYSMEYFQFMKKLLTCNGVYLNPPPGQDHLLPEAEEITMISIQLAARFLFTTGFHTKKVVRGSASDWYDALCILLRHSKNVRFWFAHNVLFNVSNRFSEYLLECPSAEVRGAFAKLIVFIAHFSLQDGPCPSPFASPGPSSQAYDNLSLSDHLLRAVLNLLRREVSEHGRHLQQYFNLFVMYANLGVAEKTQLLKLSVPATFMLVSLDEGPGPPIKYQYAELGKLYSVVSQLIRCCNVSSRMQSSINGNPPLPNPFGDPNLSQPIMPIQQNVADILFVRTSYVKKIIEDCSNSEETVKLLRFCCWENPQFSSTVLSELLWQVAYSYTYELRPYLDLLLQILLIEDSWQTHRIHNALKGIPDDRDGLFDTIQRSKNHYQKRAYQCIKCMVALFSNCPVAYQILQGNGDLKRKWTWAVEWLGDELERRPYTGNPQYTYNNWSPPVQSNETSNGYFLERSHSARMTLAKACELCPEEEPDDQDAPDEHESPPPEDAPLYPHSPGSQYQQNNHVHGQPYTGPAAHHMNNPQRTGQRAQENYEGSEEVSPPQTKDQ
Sequence of UniProt P51784 (P51784 whole entry): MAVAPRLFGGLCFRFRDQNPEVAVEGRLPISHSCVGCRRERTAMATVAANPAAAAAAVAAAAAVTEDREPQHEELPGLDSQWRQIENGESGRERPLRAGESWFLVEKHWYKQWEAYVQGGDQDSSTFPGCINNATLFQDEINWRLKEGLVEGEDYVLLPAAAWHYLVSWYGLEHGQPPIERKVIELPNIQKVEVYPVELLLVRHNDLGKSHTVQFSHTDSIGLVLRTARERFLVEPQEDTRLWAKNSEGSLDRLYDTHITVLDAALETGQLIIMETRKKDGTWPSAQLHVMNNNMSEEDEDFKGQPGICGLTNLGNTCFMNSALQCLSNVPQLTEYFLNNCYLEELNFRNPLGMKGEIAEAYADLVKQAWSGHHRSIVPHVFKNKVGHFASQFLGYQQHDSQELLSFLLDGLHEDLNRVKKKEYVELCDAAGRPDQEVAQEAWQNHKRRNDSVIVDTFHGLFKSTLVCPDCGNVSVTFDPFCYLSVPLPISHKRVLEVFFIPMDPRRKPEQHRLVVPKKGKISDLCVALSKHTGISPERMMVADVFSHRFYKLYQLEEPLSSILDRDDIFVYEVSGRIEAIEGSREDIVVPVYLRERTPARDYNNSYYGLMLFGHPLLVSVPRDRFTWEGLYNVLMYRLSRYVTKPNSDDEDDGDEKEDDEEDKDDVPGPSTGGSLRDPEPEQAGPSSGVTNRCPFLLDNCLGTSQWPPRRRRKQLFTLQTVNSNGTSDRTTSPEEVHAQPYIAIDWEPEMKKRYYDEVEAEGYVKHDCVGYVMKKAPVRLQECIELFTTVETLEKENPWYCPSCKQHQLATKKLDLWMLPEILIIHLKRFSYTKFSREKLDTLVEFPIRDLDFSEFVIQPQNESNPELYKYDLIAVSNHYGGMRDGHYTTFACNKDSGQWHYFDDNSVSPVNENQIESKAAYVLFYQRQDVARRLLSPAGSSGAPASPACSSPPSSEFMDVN

O=C(CCl)N1CCOC2(CCC2)C1
inactive: [1] 0.105 | [2] -0.0639 | [3] 0.31 | [4] 0.244 | [5] 0.00991 | [6] -0.696 | [7] 0.0475 | [8] -0.71 | [9] 0.154
